Screens from PubChem.
PostGolgi yeast = growth inhibition of a yeast mutant, post-Golgi transport screen; post-Golgi transport phenotypic cell assay; inhibition, % at 10 µM; 98,000 compounds, 0.9% hits;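 note: yeast cells grown in 1536-well plates; yeast grown about 18 h at 30C before absorbance read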
CYP2C19 inh = blocks human cytochrome P450 2C19; 96,000 compounds, 21% hits; P33261; AID 778; CYP2C19 Supersomes, luciferin-H EGE luminescence, 30 min; inhibition, % at 5 µM;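 active = CYP2C19 inhibition above a set limit at 5 µM in the primary screen, cut at about 50% in these data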;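 note: plate controls were negative control wells for no effect and 2.5 mM tranylcypromine positive control for full effect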
CYP2C19 activ = cytochrome P450 2C19 (human) activation. P33261. recombinant CYP2C19, luciferin-H EGE luminescence; active compounds read high; 0 = fully inhibited enzyme, 1 = untreated enzyme. 96,000 tested, under 10 active. activation factor at 5 µM;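 active = activation factor of at least 2 at 5 µM in the primary screen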;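 note: 0 = wells with 2.5 mM tranylcypromine and 1 = vehicle-only wells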
PostGolgi ctrl = growth of the yeast control strain, post-Golgi counter-screen; inhibition, % at 10 µM; 98,000 compounds, 5% hits; efflux-deficient yeast background strain, growth absorbance A615, 16 h; AID 738
CYP2C9 inhib = blocks human cytochrome P450 2C9. P11712. CYP2C9 Supersomes, luciferin-H conversion, luminescence. inhibition, % at 5 µM. 96,000 compounds, 20% hits;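 active = blocking of liver enzyme CYP2C9 beyond about 50% at 5 µM, limit read from the data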
Target sequence (P11712 whole entry, looked up): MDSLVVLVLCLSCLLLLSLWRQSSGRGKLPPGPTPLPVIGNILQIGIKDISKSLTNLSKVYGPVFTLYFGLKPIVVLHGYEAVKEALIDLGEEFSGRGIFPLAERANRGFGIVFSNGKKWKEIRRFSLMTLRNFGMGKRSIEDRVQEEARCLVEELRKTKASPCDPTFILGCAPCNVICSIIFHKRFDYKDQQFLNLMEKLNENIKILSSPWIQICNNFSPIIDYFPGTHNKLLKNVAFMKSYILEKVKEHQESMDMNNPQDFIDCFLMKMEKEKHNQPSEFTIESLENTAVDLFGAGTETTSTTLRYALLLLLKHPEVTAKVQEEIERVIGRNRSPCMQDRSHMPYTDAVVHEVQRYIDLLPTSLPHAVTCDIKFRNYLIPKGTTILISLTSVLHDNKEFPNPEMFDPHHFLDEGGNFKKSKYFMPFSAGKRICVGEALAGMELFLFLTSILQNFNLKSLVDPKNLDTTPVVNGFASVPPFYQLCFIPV
CYP2C9 activ = CYP2C9 (human) activation | P11712 | recombinant CYP2C9, luciferin-H conversion, luminescence; active compounds read high; factor 1 = untreated enzyme, 0 = blocked | activation factor at 5 µM | 96,000 compounds, 1.4% hits;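 active = activation factor of 2 or more for CYP2C9 at a 5 µM dose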;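 note: 0 = sulfaphenazole-blocked wells and 1 = vehicle-only wells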
An asterisk follows results filed as active; x = no result given. A selection: hits, their analogues and other compounds. The true share with any hit is near 32%. Cut-off read from the data, not from the text of the source, unless noted: active = inhibition above about 30%; inactive = the rest.

SMILES | PostGolgi yeast | CYP2C19 inh | CYP2C19 activ | PostGolgi ctrl | CYP2C9 inhib | CYP2C9 activ
COc1ccc(OC)c(NC(=O)Cc2coc3ccc4ccccc4c23)c1 | -0.9 | 95.6* | 0 | 35.1* | 25.8 | 0.7
CCOC(=O)COc1ccc(S(=O)(=O)NCCC2=CCCCC2)cc1 | 0.3 | 25.0 | 0.8 | 0.1 | 9.2 | 0.9
CCN1CCC(C(=O)NC2CCCC2)(N(Cc2cccs2)C(=O)Cn2nnc3ccccc32)CC1 | x | -3.6 | 1 | x | -13.8 | 1.1
CCC(C)NC(=O)c1ccccc1NC(=O)CN(c1ccc(OC)cc1)S(C)(=O)=O (stereo not given) | 3.9 | 72.3* | 0.3 | -1.3 | 97.9* | 0
CCOC(=O)Cn1nnnc1CN(Cc1cccs1)Cc1cc2cc(C)cc(C)c2[nH]c1=O | -0.2 | 62.8* | 0.4 | 10.6 | -29.6 | 1.3
CC(Oc1ccc(F)cc1)C(=O)Nc1ccc2ccccc2c1 (stereo not given) | -6.4 | 4.1 | 1 | -12.1 | 22.6 | 0.8
CCSc1nc(N)nc(-c2cccs2)c1C#N | 28.4 | 37.1 | 0.6 | 40.3* | 71.8* | 0.3
COc1ccc(C(=O)Nc2cc(C)c3c(=O)oc4ccccc4c3n2)cc1 | -0.4 | -7.7 | 1.1 | 18.7 | 5.1 | 0.9
COCCSc1nnc(-c2cccc(C#N)c2)n1C | -4.2 | 8.7 | 0.9 | 8.6 | -9.6 | 1.1
Cc1ccc(OC(=O)c2ccc3snnc3c2)cc1 | 7.1 | 48.9 | 0.5 | 3.6 | 21.5 | 0.8
O=C(NCc1ccccn1)c1ccc(Cl)cc1Cl | -3.8 | 23.8 | 0.8 | 13.5 | 23.9 | 0.8
CN1C(=O)CC(N2CCN(Cc3ccc(Cl)cc3)CC2)C1=O (stereo not given) | -4.3 | 23.4 | 0.8 | 8.6 | 6.6 | 0.9
COc1ccccc1OCCCn1c(=O)sc2ccccc21 | -0.3 | 100.0* | 0 | 16.0 | 74.3* | 0.3
CCN(CC)S(=O)(=O)c1ccc2[nH]c(=O)[nH]c2c1 | -0.2 | 9.7 | 0.9 | 0.5 | -10.7 | 1.1
CCN(CC)S(=O)(=O)c1ccc(F)cc1 | -0.2 | x | x | -0.8 | x | x
C=CCN1C(=O)/C(=C2/Sc3ccccc3N2C)SC1=Nc1ccccc1C | -15.2 | 39.1 | 0.6 | -0.3 | 55.5* | 0.4
O=C(Nc1ccc2oc(-c3ccccc3)nc2c1)c1ccc2c(c1)OCCO2 | -1.1 | 53.0* | 0.5 | 16.7 | 66.1* | 0.3
O=C1CCCc2nc3nc4ccccc4n3cc21 | -4.5 | -18.3 | 1.2 | -5.9 | -23.9 | 1.2
CCOC(=O)c1cc(-c2ccccc2)n(CC(=O)O)c1C | 10.5 | 5.4 | 0.9 | -8.0 | 71.8* | 0.3
Cc1[nH]n(-c2ccccc2)c(=O)c1CCOC(=O)c1cccc(C(F)(F)F)c1 | -2.7 | 78.2* | 0.2 | 10.3 | -2.0 | 1
COC(=O)Nc1sc2c(c1C(=O)NC1CC1)CCCCCC2 | 7.6 | 32.1 | 0.7 | 7.6 | 20.8 | 0.8
COc1ccc(CCNc2oc(Cc3ccccc3)nc2C#N)cc1OC | -24.1 | 74.9* | 0.3 | 7.5 | 50.3* | 0.5
CCOC(=O)c1nnc(-c2cccs2)nc1Oc1ccc(Cl)cc1 | 21.8 | -0.3 | 1 | 47.1* | 15.6 | 0.8
CCn1c(SCC(=O)Nc2nc(C)c(C)s2)nnc1-c1ccco1 | 7.7 | 79.5* | 0.2 | 4.1 | 42.5 | 0.6
Cn1c(SCC(=O)NCc2ccccc2)nnc1C1CC1 | 17.8 | 0.8 | 1 | -1.4 | -7.5 | 1.1
SMILES | PostGolgi yeast | CYP2C19 inh | CYP2C19 activ | PostGolgi ctrl | CYP2C9 inhib | CYP2C9 activ
CCOc1ccc(N(Cc2cc3ccc(C)cc3[nH]c2=O)S(C)(=O)=O)cc1 | 21.3 | 10.9 | 0.9 | 3.1 | 3.6 | 1
Cc1ccc(SCC(=O)NCCN2C(=O)CSC2=O)cc1C | 12.1 | 97.0* | 0 | -4.0 | -28.1 | 1.3
O=C(NCCCN1CCOCC1)C1(c2ccccc2)CCOCC1 | 3.2 | -10.0 | 1.1 | 4.3 | -5.5 | 1.1
CCC1CCCCN1C(=O)c1c[nH]c2ccc(S(=O)(=O)N(C)c3ccc(Cl)cc3)cc2c1=O (stereo not given) | 17.2 | 74.1* | 0.3 | 4.8 | 83.2* | 0.2
O=C(O)c1cc(N2C(=O)C3CC=CCC3C2=O)ccc1NCc1cccnc1 (stereo not given) | -5.9 | 15.1 | 0.8 | 1.5 | 18.7 | 0.8
COC(=O)c1[nH]c2ccc(F)cc2c1NS(=O)(=O)c1ccc(OC)cc1OC | 3.0 | 55.7* | 0.4 | 18.2 | 41.6 | 0.6
CC1CCN(C(=O)C2CCN(C(=O)c3cc4sccc4n3Cc3ccc(F)cc3)CC2)CC1 | 1.7 | 31.1 | 0.7 | 29.1 | 72.9* | 0.3
Fc1ccccc1CSc1nnc(-c2cccs2)o1 | 1.9 | 85.1* | 0.1 | -3.0 | 80.1* | 0.2
